Targets with a hit are over-represented here; the source holds about 8,800 in all. About 0.5% of all pairs of compound and target were hits. Values without a mark were called inactive.
Tests used:
Assay in all cases: log2 fold change, soluble protein after heating vs DMSO (PISA); higher = thermal stabilisation; K562 lysate, 10 uM; active = over 0.2 and 3.5 SD of the protein, either way, in both replicates (recomputed)
[1] = compound: C#Cc1cccc(Nc2ncnc3cc(OCCOC)c(OCCOC)cc23)c1 [erlotinib]
Outline: (§1)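 K562 pellets were dounce-homogenised in PBS pH 7.4 with 1 mM MgCl2, and the crude extract at 1 mg/mL protein was treated with 10 μM compound for 30 min. Aliquots were heated for 3 min across 48°C-58°C, pooled, and brought to 0.5% NP-40 at 4°C; soluble protein was the supernatant after 21,000xg for 90 min. Soluble protein was quantified by TMTpro 16plex LC-MS/MS with channel sums equalised, and reported as log2 fold change in thermal stability against DMSO controls, with values from duplicates.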

[2] = compound: C/C(=N\NC(=O)C1=CC(=CC=C1)S(=O)(=O)N2CCOCC2)/C3=C(C=CC(=C3)Cl)O
Outline: as §1

[3] = compound: C1=CC(=CC=C1C2=NC3=C(N2)C=C(C=C3)C(=O)N)OC4=CC=C(C=C4)Cl
Outline: as §1

[4] = compound: C1=CC2=C(C=CC(=C2)/C=C\3/C(=O)NC(=NCC4=CC=CS4)S3)N=C1
Outline: as §1

[5] = compound: C1=CC2=NC=CN=C2C=C1/C=C/3\C(=O)NC(=O)S3
Outline: as §1

[6] = compound: C1=CC=C(C=C1)C2=NC(=C(N2)C3=CC=NC=C3)C4=CC(=C(C=C4)Cl)O
Outline: as §1

[7] = compound: C1=CC=C2C(=C1)C3=NNC4=CC=CC(=C43)C2=O
Outline: as §1

[8] = compound: C1CCN(C1)C(=O)NC2=CC=CC(=C2)NC3=NC=C(C(=N3)NCCC4=CN=CN4)Br
Outline: as §1

[9] = compound: C1CN(CCC1(CC2=CC=C(C=C2)Cl)N)C3=NC=NC4=C3C=CN4
Outline: as §1

[10] = compound: C1COCCN1CCN2C3=CC=CC=C3N=C2NC(=O)C4=CC(=CC=C4)[N+](=O)[O-] [IRAK-1-4 Inhibitor I]
Outline: as §1

[11] = compound: C=CC(=O)N1CCC[C@@H](n2nc(-c3ccc(Oc4ccccc4)cc3)c3c(N)ncnc32)C1 [ibrutinib]
Outline: as §1

[12] = compound: CC(=O)c1cnc2ccc(-c3cc(Cl)c(O)c(Cl)c3)nc2c1N[C@H]1CC[C@H](CN(C)C)CC1
Outline: as §1

[13] = compound: CC(C)(C)Cn1c(N)nc2ccc(-c3[nH]c(C(C)(C)C)nc3-c3ccc(F)cc3)nc21 [ralimetinib]
Outline: as §1

[14] = compound: CC(C)(O)CC(=O)NCCn1ccc2ncnc(Nc3ccc(Oc4cccc(C(F)(F)F)c4)c(Cl)c3)c21
Outline: as §1

[15] = compound: CC(C)C1=C2N=C(C=C(N2N=C1)NCC3=CC=CC=C3)NCCCCCCN
Outline: as §1

[16] = compound: CC1=C(C(CC(=O)N1)C2=CC=C(C=C2)C(F)(F)F)C(=O)NC3=C(C=C4C(=C3)C=NN4)F
Outline: as §1

[17] = compound: CC1=C(C2=C(C=C1)C(=O)C3=CC=CC=C3N2CCCN)C
Outline: as §1

[18] = compound: CC1=C(C=C(C=C1)NC(=O)C2=CC(=CC=C2)C(C)(C)C#N)NC3=CC4=C(C=C3)N=CN(C4=O)C
Outline: as §1

[19] = compound: CC1=C(C=C(C=C1)NC(=O)C2=CC(=CC=C2)N(C)C)NC(=O)C3=CC=C(C=C3)O
Outline: as §1

[20] = compound: CC1=CC=C(C=C1)SC2=C3C=C(SC3=CN=C2)C(=O)N
Outline: as §1

Sequence of UniProt Q96B23 (Q96B23 whole entry, looked up): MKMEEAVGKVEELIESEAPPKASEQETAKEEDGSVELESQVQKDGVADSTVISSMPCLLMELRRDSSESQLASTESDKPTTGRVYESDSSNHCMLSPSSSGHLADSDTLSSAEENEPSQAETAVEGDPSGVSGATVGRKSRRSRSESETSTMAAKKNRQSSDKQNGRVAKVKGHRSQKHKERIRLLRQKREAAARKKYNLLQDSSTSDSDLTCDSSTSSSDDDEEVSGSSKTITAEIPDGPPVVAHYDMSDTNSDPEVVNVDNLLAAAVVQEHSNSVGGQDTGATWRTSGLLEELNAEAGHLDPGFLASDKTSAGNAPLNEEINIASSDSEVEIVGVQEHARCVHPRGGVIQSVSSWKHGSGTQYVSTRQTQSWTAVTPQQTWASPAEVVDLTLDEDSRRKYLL
Sequence of UniProt O95674 (O95674 whole entry, looked up): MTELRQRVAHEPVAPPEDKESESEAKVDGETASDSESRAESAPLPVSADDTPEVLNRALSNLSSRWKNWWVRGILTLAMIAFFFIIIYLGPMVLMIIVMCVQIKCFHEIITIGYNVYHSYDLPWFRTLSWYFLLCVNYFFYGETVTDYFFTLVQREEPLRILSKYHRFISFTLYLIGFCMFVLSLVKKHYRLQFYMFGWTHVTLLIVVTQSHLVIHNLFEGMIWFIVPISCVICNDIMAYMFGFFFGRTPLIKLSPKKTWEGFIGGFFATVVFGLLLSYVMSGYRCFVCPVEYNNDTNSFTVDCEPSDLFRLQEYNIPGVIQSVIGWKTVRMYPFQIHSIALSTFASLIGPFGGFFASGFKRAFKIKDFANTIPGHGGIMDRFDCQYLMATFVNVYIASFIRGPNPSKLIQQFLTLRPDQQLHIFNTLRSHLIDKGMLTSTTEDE
Sequence of UniProt Q5BKX5 (Q5BKX5 whole entry, looked up): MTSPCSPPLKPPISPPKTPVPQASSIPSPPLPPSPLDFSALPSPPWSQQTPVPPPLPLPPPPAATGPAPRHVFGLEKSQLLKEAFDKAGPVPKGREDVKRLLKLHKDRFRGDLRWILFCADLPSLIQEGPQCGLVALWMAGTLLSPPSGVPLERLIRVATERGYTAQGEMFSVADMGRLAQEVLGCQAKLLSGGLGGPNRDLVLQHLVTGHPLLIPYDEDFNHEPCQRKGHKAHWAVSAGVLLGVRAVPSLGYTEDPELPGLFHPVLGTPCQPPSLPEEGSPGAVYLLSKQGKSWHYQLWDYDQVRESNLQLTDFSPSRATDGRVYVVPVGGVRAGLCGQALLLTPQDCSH
Sequence of UniProt O43861 (O43861 whole entry, looked up): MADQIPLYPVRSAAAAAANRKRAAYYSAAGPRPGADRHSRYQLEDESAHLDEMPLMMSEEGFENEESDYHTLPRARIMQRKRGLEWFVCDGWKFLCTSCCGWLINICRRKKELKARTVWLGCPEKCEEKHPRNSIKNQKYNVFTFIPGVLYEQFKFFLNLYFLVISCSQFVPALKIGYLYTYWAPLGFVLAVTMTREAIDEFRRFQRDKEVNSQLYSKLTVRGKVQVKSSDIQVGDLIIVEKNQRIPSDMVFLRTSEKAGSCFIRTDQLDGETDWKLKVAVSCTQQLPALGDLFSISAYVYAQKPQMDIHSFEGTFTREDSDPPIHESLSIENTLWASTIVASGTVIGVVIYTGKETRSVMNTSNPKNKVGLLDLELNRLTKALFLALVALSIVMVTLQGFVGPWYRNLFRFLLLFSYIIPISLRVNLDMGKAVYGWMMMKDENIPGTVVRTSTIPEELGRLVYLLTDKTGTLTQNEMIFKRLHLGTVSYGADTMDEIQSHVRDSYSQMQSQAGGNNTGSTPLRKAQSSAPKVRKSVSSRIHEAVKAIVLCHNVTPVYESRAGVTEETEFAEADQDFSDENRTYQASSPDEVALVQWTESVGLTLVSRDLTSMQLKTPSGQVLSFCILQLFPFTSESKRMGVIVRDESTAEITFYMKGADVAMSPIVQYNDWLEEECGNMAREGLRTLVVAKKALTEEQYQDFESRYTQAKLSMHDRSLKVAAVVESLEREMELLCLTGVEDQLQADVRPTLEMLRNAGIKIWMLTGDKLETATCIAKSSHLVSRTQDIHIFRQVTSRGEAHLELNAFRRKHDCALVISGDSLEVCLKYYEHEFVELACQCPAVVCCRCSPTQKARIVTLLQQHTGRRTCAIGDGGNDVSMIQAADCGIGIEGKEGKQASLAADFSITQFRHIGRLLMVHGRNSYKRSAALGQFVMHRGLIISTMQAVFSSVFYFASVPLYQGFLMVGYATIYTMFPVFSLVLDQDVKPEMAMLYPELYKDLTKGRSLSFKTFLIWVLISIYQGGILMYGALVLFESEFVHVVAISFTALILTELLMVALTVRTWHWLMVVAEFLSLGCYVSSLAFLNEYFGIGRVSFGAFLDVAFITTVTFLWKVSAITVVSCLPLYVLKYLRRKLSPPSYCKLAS
Sequence of UniProt Q96A33 (Q96A33 whole entry, looked up): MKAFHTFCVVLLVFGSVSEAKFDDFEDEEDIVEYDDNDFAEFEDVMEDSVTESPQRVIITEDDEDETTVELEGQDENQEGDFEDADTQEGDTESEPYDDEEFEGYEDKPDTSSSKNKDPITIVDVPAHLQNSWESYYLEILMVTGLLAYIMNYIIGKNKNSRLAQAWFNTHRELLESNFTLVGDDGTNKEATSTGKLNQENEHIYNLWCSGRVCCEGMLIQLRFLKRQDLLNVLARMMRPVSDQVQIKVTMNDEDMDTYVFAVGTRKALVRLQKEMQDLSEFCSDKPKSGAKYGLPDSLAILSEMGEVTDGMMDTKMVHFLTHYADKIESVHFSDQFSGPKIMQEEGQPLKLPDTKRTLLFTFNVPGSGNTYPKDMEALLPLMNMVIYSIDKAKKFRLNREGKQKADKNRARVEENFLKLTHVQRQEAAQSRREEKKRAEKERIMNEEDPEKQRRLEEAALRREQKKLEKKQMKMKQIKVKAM
Sequence of UniProt P21127 (P21127 whole entry, looked up): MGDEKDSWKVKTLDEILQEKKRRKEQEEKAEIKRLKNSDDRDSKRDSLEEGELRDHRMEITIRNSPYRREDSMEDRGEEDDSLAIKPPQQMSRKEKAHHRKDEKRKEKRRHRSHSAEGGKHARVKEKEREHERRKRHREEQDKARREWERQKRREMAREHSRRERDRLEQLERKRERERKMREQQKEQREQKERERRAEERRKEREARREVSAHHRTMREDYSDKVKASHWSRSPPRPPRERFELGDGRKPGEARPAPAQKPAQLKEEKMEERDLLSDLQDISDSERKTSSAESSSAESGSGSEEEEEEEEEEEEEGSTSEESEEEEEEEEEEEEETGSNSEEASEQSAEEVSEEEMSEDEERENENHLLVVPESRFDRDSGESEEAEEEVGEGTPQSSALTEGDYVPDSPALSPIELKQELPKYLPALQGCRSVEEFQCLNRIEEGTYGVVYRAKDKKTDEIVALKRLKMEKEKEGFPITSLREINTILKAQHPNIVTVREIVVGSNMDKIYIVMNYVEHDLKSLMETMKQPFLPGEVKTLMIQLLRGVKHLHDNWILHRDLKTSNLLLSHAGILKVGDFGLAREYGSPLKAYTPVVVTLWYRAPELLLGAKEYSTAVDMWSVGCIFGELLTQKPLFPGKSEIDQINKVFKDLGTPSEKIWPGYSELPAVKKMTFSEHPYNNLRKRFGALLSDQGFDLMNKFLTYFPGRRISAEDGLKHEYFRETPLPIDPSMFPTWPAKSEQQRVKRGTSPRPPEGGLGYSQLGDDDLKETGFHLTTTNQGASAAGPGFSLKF
Sequence of UniProt Q9BV29 (Q9BV29 whole entry, looked up): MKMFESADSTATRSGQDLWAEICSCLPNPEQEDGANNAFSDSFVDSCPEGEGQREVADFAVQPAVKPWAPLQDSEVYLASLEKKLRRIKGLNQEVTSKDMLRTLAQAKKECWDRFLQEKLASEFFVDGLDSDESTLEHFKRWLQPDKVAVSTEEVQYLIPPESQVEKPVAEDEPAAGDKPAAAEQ
Sequence of UniProt Q9NXV6 (Q9NXV6 whole entry, looked up): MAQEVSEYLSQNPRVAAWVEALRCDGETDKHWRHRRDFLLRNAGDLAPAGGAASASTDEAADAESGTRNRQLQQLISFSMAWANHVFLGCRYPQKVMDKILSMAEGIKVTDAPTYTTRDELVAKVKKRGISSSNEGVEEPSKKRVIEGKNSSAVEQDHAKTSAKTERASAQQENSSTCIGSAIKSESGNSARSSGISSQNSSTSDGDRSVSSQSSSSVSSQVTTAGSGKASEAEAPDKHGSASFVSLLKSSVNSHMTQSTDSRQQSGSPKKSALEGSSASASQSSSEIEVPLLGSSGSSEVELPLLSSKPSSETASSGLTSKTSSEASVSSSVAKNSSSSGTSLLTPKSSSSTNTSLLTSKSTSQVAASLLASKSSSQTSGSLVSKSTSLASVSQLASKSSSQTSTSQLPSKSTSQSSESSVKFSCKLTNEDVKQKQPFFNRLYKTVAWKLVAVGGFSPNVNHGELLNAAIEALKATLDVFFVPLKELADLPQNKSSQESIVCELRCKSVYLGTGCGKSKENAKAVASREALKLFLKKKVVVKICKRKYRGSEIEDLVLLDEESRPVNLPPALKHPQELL
Sequence of UniProt O00748 (O00748 whole entry, looked up): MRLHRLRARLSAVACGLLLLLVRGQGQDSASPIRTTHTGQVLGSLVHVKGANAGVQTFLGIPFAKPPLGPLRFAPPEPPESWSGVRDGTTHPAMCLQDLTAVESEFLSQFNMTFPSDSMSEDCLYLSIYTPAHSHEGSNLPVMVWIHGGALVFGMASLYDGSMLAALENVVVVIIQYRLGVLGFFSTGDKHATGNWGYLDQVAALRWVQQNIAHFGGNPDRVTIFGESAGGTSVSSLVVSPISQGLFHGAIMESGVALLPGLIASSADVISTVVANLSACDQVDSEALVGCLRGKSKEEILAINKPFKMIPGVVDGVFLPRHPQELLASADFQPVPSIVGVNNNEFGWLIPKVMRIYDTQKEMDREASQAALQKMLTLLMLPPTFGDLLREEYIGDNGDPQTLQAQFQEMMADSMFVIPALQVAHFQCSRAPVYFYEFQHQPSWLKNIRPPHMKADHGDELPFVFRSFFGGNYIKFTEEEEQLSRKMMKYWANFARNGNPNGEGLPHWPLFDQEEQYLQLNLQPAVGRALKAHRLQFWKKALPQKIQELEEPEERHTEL

| Target | log2 fold change [1] | log2 fold change [2] | log2 fold change [3] | log2 fold change [4] | log2 fold change [5] | log2 fold change [6] | log2 fold change [7] | log2 fold change [8] | log2 fold change [9] | log2 fold change [10] | log2 fold change [11] | log2 fold change [12] | log2 fold change [13] | log2 fold change [14] | log2 fold change [15] | log2 fold change [16] | log2 fold change [17] | log2 fold change [18] | log2 fold change [19] | log2 fold change [20] |
| --- | --- | --- | --- | --- | --- | --- | --- | --- | --- | --- | --- | --- | --- | --- | --- | --- | --- | --- | --- | --- |
| CDS2 (UniProt O95674) | -0.023 | 0.004 | -0.087 | -0.008 | -0.011 | 0.079 | -0.027 | -0.056 | 0.01 | 0.214 (active) | 0.008 | -0.013 | -0.061 | -0.07 | -0.03 | -0.025 | 0.004 | 0.05 | 0.04 | -0.015 |
| CCDC47 (UniProt Q96A33) | 0.02 | 0.003 | -0.071 | 0.009 | 0.022 | -0.03 | -0.093 | -0.007 | 0.024 | 0.003 | 0 | 0.002 | 0.01 | -0.063 | -0.042 | 0.044 | -0.002 | 0.041 | 0.045 | -0.013 |
| CDKN2AIP (UniProt Q9NXV6) | -0.047 | 0.067 | 0.072 | -0.01 | -0.074 | -0.006 | -0.079 | -0.038 | 0 | 0.048 | -0.003 | -0.038 | -0.013 | 0.029 | -0.04 | -0.009 | 0.03 | 0.004 | -0.019 | -0.009 |
| CDK11B (UniProt P21127) | 0.01 | 0.025 | -0.029 | 0.008 | -0.018 | 0.017 | -0.049 | -0.016 | -0.003 | -0.021 | -0.008 | 0.438 (active) | 0.028 | 0.034 | 0.01 | -0.027 | -0.011 | 0 | 0.01 | 0.003 |
| ATP9B (UniProt O43861) | 0.008 | -0.057 | 0.034 | 0.175 | -0.07 | 0.031 | 0.081 | 0.027 | -0.103 | -0.037 | -0.156 | 0.08 | -0.044 | -0.053 | -0.021 | 0.225 | 0.049 | 0 | 0.079 | -0.054 |
| CCDC32 isoform 2 (UniProt Q9BV29) | -0.021 | 0.031 | -0.027 | 0 | -0.014 | -0.003 | 0.007 | 0.048 | 0.049 | 0.057 | 0.276 (active) | 0.026 | -0.005 | 0 | 0.047 | -0.017 | -0.03 | 0.051 | 0.028 | 0.03 |
| CES2 isoform 4 (UniProt O00748) | -0.014 | 0.006 | -0.012 | 0.041 | -0.035 | 0.087 | -0.067 | 0.053 | -0.031 | 0.075 | 0.431 (active) | -0.048 | -0.031 | 0.057 | -0.004 | 0.202 | -0.128 | 0.079 | -0.019 | -0.025 |
| BPHL (UniProt Q86WA6) | -0.054 | -0.445 (active) | 0.033 | 0.089 | -0.135 | -0.071 | 0.118 | -0.063 | 0.082 | -0.033 | -0.073 | -0.016 | 0.047 | 0.06 | -0.045 | 0 | -0.015 | 0.025 | -0.004 | -0.002 |
| C19orf54 (UniProt Q5BKX5) | -0.012 | 0.042 | 0.035 | -0.025 | 0.019 | -0.004 | 0.022 | -0.012 | -0.012 | 0.054 | 0.041 | 0.003 | -0.018 | -0.055 | 0.028 | 0.012 | 0.06 | -0.041 | 0.013 | 0.063 |
| C18orf25 isoform 2 (UniProt Q96B23) | 0.031 | 0.098 | -0.059 | -0.002 | 0.185 | 0.055 | -0.011 | -0.01 | -0.063 | 0.003 | 0.126 | 0.1 | -0.065 | -0.027 | -0.013 | -0.088 | 0.015 | – | -0.017 | -0.076 |
| CDK13 (UniProt Q14004) | -0.136 | -0.041 | -0.089 | -0.052 | 0.01 | -0.071 | 0.127 | 0.091 | -0.025 | -0.044 | -0.038 | 0.271 (active) | 0.031 | 0.141 | -0.056 | -0.039 | 0.041 | -0.104 | -0.028 | -0.022 |

From the supplement of paper PMC10849652
